Experiment [1] is described as follows: resazurin metabolic signal in HepG2 cells – cell-based, resazurin fluorescence, 24 h, PK04 Diversity Set, profiling panel (AID 1172). Note: test concentration not given here. As to conditions: HepG2 viability, higher = more signal. In general terms: Alamar Blue is a resazurin reagent that responds to reducing activity.
A short description of experiment [2]: budding yeast growth changes without added modifier – OD600, strain BY4716, 24 h, basal condition, primary screen (AID 1173). As to conditions: S. cerevisiae BY4716 growth, OD600, 24 h; higher = more signal, called active from +8 up or from −8 down.
A short description of experiment [3]: viability profiling in MM1S myeloma cells – cell-based, resazurin fluorescence, basal, 24 h, PK04 Diversity Set, profiling panel (AID 1174).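 Note: MM1S multiple myeloma cell line; test concentration not given here.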 Conditions: higher = more signal, called active from +8 up or from −8 down.
The target in experiment [4] is Dihydroorotate dehydrogenase (quinone), mitochondrial (Plasmodium falciparum (isolate 3D7)) (UniProt Q08210). Kind of experiment: inhibition of P. falciparum DHODH – biochemical, C-terminal His tag, absorbance 600 nm, primary screen (AID 1175).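 Note: recombinant parasite enzyme with a five histidine tag at its C terminus; test concentration not given here.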 Conditions: PfDHODH enzyme, DCIP absorbance 600 nm; higher = more signal, called active from +8 up or from −8 down.
Experiment [5] in a line: inhibition of PAO1 biofilm formation – strain PAO1, LB-PBS medium, absorbance 600 nm, primary screen (AID 1176). Note: test concentration not given here. As to conditions: P. aeruginosa PAO1 growth/biofilm, A600, 12 h; higher = more signal.
Experiment [6] can be described thus: growth modulation of vineyard yeast isolate – strain RM11-1a, OD600, basal, 24 h, primary screen (AID 1177).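 Note: cultures grown under basal conditions with no added stressor; test concentration not given here.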 Conditions: S. cerevisiae RM11-1a growth, OD600, 24 h; higher = more signal, called active from +8 up or from −8 down.
Experiment [7] is described as follows: growth of efflux-deficient E. coli DRC39 – strain DRC39, OD650, 24 h, E. coli filamentation inducers, primary screen (AID 1178).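 Note: growth measured as culture turbidity by optical density at 650 nm; test concentration not given here.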 Conditions: E. coli DRC39 acrAB, higher = more signal, called active from +8 up or from −8 down.
A short description of experiment [8]: growth of efflux-deficient E. coli DRC39 – strain DRC39, OD650, 48 h, E. coli filamentation inducers, primary screen (AID 1179).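 Note: screen aims at cell division blockers that make cells filament.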 Conditions: E. coli DRC39 delta-acrAB growth, higher = more signal, called active from +8 up or from −8 down.
Experiment [9] can be described thus: viability profiling in RPMI8226 myeloma cells – cell-based, resazurin fluorescence, basal, 24 h, PK04 Diversity Set, profiling panel (AID 1180).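 Note: RPMI8826 multiple myeloma cell line at 5000 cells per well; test concentration not given here.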 As to conditions: higher = more signal.
Experiment [10] concerns the target E3 ubiquitin-protein ligase XIAP (Homo sapiens) (UniProt P98170). Kind of experiment: small molecules binding XIAP protein – biophysical, small-molecule microarray, fluorescence 635 nm, primary screen (AID 1181).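 Note: score merges 667 nm emission and signal to noise over triplicate slides.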 As to conditions: higher = more signal.

Our source for the z-score and composite z-score values is PubChem BioAssay.

Calls of active or inactive are those of the source. Unless noted, the rule behind the calls is not given here.

E3 ubiquitin-protein ligase XIAP (Homo sapiens), sequence (P98170 whole entry, looked up): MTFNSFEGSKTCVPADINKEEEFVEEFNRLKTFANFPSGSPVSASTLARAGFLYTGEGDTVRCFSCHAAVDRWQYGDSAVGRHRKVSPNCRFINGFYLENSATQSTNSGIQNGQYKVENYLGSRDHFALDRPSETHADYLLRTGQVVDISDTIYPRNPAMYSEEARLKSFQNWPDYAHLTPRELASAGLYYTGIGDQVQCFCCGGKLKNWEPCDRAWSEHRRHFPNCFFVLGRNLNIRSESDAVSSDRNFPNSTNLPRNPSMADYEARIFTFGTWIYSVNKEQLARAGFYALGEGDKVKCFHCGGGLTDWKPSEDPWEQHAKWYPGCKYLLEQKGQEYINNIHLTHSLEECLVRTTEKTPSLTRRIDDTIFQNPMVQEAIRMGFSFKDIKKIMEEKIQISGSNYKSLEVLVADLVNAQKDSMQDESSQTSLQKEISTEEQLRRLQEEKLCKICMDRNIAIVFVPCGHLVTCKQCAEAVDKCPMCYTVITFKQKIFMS
Dihydroorotate dehydrogenase (quinone), mitochondrial (Plasmodium falciparum (isolate 3D7)), sequence (Q08210 whole entry, looked up): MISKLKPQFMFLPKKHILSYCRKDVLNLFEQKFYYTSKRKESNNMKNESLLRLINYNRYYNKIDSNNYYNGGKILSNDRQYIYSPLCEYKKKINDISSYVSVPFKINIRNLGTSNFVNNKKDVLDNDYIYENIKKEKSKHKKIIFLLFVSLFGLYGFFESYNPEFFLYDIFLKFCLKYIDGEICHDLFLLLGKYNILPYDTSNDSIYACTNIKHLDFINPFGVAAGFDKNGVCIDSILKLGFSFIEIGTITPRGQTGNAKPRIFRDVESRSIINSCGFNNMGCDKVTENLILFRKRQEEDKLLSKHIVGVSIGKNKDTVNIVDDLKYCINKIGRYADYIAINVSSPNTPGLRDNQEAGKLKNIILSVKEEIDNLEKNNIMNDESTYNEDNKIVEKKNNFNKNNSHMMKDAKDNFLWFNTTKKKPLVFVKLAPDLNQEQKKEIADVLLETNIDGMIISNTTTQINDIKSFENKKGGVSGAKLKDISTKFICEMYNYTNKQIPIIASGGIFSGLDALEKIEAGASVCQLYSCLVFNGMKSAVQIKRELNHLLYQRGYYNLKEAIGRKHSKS

On to `COc1ccc(CCNC(=O)[C@@]2(Sc3ccc(C)cc3)CC(=O)N(Cc3cc(C(F)(F)F)cc(C(F)(F)F)c3)[C@@H]2c2ccc(CO)cc2I)cc1`, for which the z-score in [1] was 0.872; in experiment [2], -3.6 (inactive); in [3] it was -2.46 (inactive); in [5] it was 0.723 (inactive); in [6], -1.33 (inactive); in [7], 0.232 (inactive). Besides, the results for the z-score in experiment [8] and in experiment [9] were 0.214 (inactive) and -1.61, respectively. Further, the composite z-score in experiment [4] is -0.988 (inactive); in experiment [10], -0.291.
As for `O=C(O)[C@H](Cc1ccccc1)n1cc(-c2ccccn2)nn1`, the z-score in [1] was 0.535; in [2] it was -0.65 (inactive); in experiment [3], 0.365 (inactive); in [5] it was -0.476 (inactive); in experiment [6], 0.911 (inactive); in [7], -0.256 (inactive). Also, the z-score in [8] was 0.23 (inactive); in experiment [9], 0.373. The composite z-score in experiment [4] is -0.435 (inactive); in experiment [10] it was 0.122.
On to `Cc1ccc(S[C@]2(C(=O)NC(C)C)CC(=O)N(Cc3ccccc3C(F)(F)F)[C@@H]2c2ccc(CO)cc2I)cc1`, for which the z-score was 0.105 in experiment [1]; -5.85 (inactive) in [2]; -1.86 (inactive) in experiment [3]; 0.27 (inactive) in experiment [5]; -2.43 (inactive) in [6]; 0.221 (inactive) in experiment [7]. Also, the z-score was 0.201 (inactive) in experiment [8] and -2.09 in [9]. Also, the results for the composite z-score in [4] and in experiment [10] were -1.47 (inactive) and -0.126, respectively.
As for `C[C@H]1C2=C3C(CC[C@H]4C(OCc5ccc(F)cc5C(F)(F)F)OC[C@](C)([C@@H]34)N(C(=O)OC(C)(C)C)C2)C(CO)C1CO` (stereo not given in full), the z-score in experiment [1] is -1.49; in experiment [2] it was 0.964 (inactive); in experiment [3], -2.08 (inactive); in experiment [5] it was 2.31 (inactive); in experiment [6], 1.04 (inactive); in experiment [7] it was -1.36 (inactive). In addition, the results for the z-score in [8] and in [9] were -0.895 (inactive) and -1.62, respectively. Further, the composite z-score in [4] is -0.108 (inactive); in experiment [10], 0.147.
Consider `COCCCNC(=O)[C@]1(Cc2ccccc2CN=[N+]=[N-])N=C(c2ccc(OCCCO)cc2)O[C@@H]1c1ccccc1`, for which the z-score in experiment [1] was 1.27; in experiment [2], -0.682 (inactive); in experiment [3], -1.48 (inactive); in experiment [5] it was -0.441 (inactive); in experiment [6], 0.916 (inactive); in experiment [7], 1.18 (inactive). Moreover, the z-score was 0.422 (inactive) in [8] and -3.11 in [9]. The figures for the composite z-score in experiment [4] and in experiment [10] were 0.633 (inactive) and 0.216, respectively.
As to `O=C1O[C@H](c2ccccc2)[C@H](c2ccccc2)N2[C@H]1[C@@H](C(=O)O)[C@]1(C(=O)Nc3ccccc31)[C@H]2c1ccc(O)cc1`, the z-score in [1] is -0.401; in [2], 0.671 (inactive); in experiment [3], 0.186 (inactive); in [5] it was 1.53 (inactive); in [6], 0.473 (inactive); in experiment [7], 0.293 (inactive). In addition, the z-score is -0.221 (inactive) in experiment [8] and 0.494 in experiment [9]. Also, the composite z-score was -1.66 (inactive) in experiment [4] and -0.237 in experiment [10].
In the case of `O=C1O[C@@H](c2ccccc2)[C@@H](c2ccccc2)N2[C@@H](c3ccc(O)cc3)[C@]3(C(=O)Nc4ccc(C#CC5=CCCCC5)cc43)[C@@H](C(=O)N3CCN(c4ncccn4)CC3)[C@H]12`, the z-score in experiment [1] was 1.48; in experiment [2], -0.066 (inactive); in experiment [3] it was -0.0922 (inactive); in [5], -0.0478 (inactive); in experiment [6], 0.207 (inactive); in experiment [7], -0.289 (inactive). Moreover, the z-score in experiment [8] was -0.348 (inactive); in experiment [9], -0.385. For the same compound, the composite z-score in [4] was -0.824 (inactive); in [10] it was 0.118.
Turning to `COc1ccc(C#Cc2ccc3c(c2)[C@]2(C(=O)N3)[C@H](C(=O)N3CCc4cc(OC)c(OC)cc4C3)[C@H]3C(=O)O[C@H](c4ccccc4)[C@H](c4ccccc4)N3[C@@H]2c2ccc(O)cc2)cc1`, the z-score in experiment [1] is -0.235; in experiment [2] it was 0.507 (inactive); in experiment [3], -0.443 (inactive); in [5], 1.45 (inactive); in [6], 1.36 (inactive); in [7] it was 0.0877 (inactive). Further, the z-score is 0.307 (inactive) in experiment [8] and -0.482 in experiment [9]. The composite z-score in experiment [4] is -0.719 (inactive); in experiment [10], -0.277.
As for `CCCCN1CC=CC23O[C@@H]4C=CCOC(=O)[C@@H]4[C@H]2C(=O)N(CCCO)[C@@H]3C1=O` (stereo not given in full), the z-score is -1.09 in experiment [1]; -0.233 (inactive) in [2]; -0.788 (inactive) in experiment [3]; -0.193 (inactive) in experiment [5]; 0.164 (inactive) in [6]; -1.33 (inactive) in experiment [7]. For the same compound, the z-score in [8] was -1.28 (inactive); in [9], -0.848. Also, the composite z-score in [4] is -0.284 (inactive); in [10], 0.106.
With `CN(C)CCCCNC(=O)[C@H]1C[C@H]2C(=O)N3CCC[C@H]3C(=O)N2[C@H]1c1ccc(O)cc1`, the z-score was 0.769 in experiment [1]; -0.659 (inactive) in experiment [2]; 0.949 (inactive) in [3]; 1.99 (inactive) in experiment [5]; -0.35 (inactive) in experiment [6]; -0.476 (inactive) in experiment [7]. The results for the z-score in experiment [8] and in [9] were -0.565 (inactive) and -0.536, respectively. Moreover, the composite z-score in [4] was -0.884 (inactive); in experiment [10], -0.192.
Take `[N-]=[N+]=NCc1ccccc1[C@H]1OC(c2ccc(OCCCO)cc2)=N[C@@]1(CCS(=O)(=O)c1ccccc1)C(N)=O`: the z-score in experiment [1] was 0.437; in experiment [2] it was -0.258 (inactive); in experiment [3], 0.284 (inactive); in [5], 0.274 (inactive); in experiment [6], -0.296 (inactive); in [7], 0.0575 (inactive). Also, the figures for the z-score in experiment [8] and in experiment [9] were -0.702 (inactive) and -0.134, respectively. Besides, the composite z-score was -0.136 (inactive) in experiment [4] and 0.182 in [10].
Regarding `CC(C)CNC(=O)[C@@H]1c2ccccc2C(=O)N(Cc2cc(F)cc(C(F)(F)F)c2)[C@H]1c1ccc(CO)cc1`, the z-score in experiment [1] was 0.564; in experiment [2], -0.874 (inactive); in [3], 0.895 (inactive); in experiment [5], 0.801 (inactive); in [6], -0.604 (inactive); in [7] it was 1.84 (inactive). In addition, the z-score is 1.42 (inactive) in experiment [8] and 1.16 in [9]. Moreover, the composite z-score is 0.369 (inactive) in experiment [4] and 0.0651 in [10].
With `O=C(CS)NCCCCCCNC(=O)[C@@H]1C[C@@H]2C(=O)N3CCC[C@H]3C(=O)N2[C@@H]1c1cccc(OCCO)c1`, the z-score in [1] is -0.306; in experiment [2], -0.21 (inactive); in [3], 0.832 (inactive); in experiment [5], 0.42 (inactive); in [6] it was -1.5 (inactive); in experiment [7], 0.743 (inactive). In addition, the z-score in experiment [8] is 1.65 (inactive); in [9], 0.356. The composite z-score in experiment [4] was -0.968 (inactive); in experiment [10], 0.0022.
